Measured values as given in PubChem BioAssay (NCI).
About 83,000 compounds went through this panel and 20% of them were active in at least one assay; those are over-represented in the sample as a whole.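 Note: values are percent growth. 100 is the growth of untreated cells, values between 100 and 0 indicate rising inhibition; between -100 and 0 indicates cell death.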 Active and inactive are the calls of the source. Rule for the calls: active = growth percent below 10; inactive = the rest.

Key:
Test in all cases: NCI-60 one-dose screen, 48 h (100 = growth as untreated, 0 = no growth, -100 = all killed)
Conditions in all cases: 10 µM unless noted
[1] = tested on: NCI-H23 lung
[2] = tested on: NCI-H226 lung
[3] = tested on: NCI-H322M lung
[4] = tested on: HOP-62 NSCLC
[5] = tested on: NCI-H460 lung
[6] = tested on: HOP-92 NSCLC
[7] = tested on: NCI-H522 lung
[8] = tested on: A549/ATCC NSCLC
[9] = tested on: 786-0 renal
[10] = tested on: DU-145 prostate
[11] = tested on: K-562 leukemia
[12] = tested on: MALME-3M melanoma
[13] = tested on: MDA-MB-231 breast
[14] = tested on: RXF 393 renal
[15] = tested on: SF-268 CNS
[16] = tested on: SF-295 CNS
[17] = tested on: SF-539 CNS
[18] = tested on: UACC-257 melanoma
[19] = tested on: M14 melanoma

Measured: growth

CN(C)c1ccc(/C=C2\C=C(c3ccccc3)N(CCc3ccccc3)C2=O)cc1
inactive: [1] 64.2% | [2] 52.8% | [3] 71.9% | [5] 23.6% | [6] 51.2% | [7] 50.6% | [8] 34.8% | [9] 48.9% | [10] 60.4% | [11] 90.6% | [12] 57.7% | [13] 84.6% | [14] 81.4% | [15] 43.8% | [16] 53.9% | [17] 61.6% | [18] 76.8% | [19] 51.7%
active: [4] -14%

N#Cc1c(N)n2c(nc1=Nc1ccc(Cl)cc1)sc1cc(Cl)ccc12
active: [16] -2.32%
inactive: [1] 66.6% | [2] 36.7% | [3] 91% | [4] 96.9% | [5] 95.1% | [6] 76.6% | [7] 93% | [8] 75.4% | [9] 51.4% | [10] 97.7% | [11] 92.1% | [12] 85.4% | [13] 67.1% | [14] 65.1% | [15] 56.4% | [17] 103% | [18] 54.4% | [19] 62.2%

COc1cc2cc(Oc3ccc(NC(=O)Nc4cc(C(F)(F)F)cc(C(F)(F)F)c4)cc3)c(C)nc2cc1OCCN1CCCCC1
active: [1] -73.3% | [3] -87.1% | [4] -50% | [5] -78% | [7] -53% | [8] -64.9% | [9] -83.6% | [10] -95% | [11] -49.3% | [12] -86.2% | [13] -97.3% | [15] -49.3% | [16] -81.8% | [17] -94% | [18] -47.4% | [19] -79.6%
inactive: [2] 22.1% | [6] 42.2% | [14] 31.8%

O=C(NC(=S)Nc1ccc(-c2nc3ccccc3[nH]2)cc1)c1ccc2ccccc2c1
active: [4] 8.8% | [5] 5.41% | [6] -1.16% | [9] -67.5% | [12] -12% | [13] -18.6% | [14] -66.3% | [17] -30.8%
inactive: [1] 58.1% | [2] 51.1% | [3] 21.5% | [7] 63.2% | [8] 26.3% | [10] 18.8% | [11] 59.9% | [15] 51% | [16] 19.7% | [18] 49.2% | [19] 38%

CNC(=O)c1cc(Oc2ccc3nc(NC(=O)Nc4cc(C(F)(F)F)cc(C(F)(F)F)c4)sc3c2)ccn1
active: [1] -67.9% | [2] -13.7% | [3] -46.6% | [4] -70.5% | [5] -57.5% | [6] -54.6% | [7] -71.9% | [8] -71.4% | [9] -64% | [10] -39.6% | [11] -2.97% | [12] -57.5% | [13] -53.1% | [14] -24.5% | [15] -25.6% | [16] -81.9% | [17] -80% | [18] -50.8% | [19] -39%

O=C1NCC(=O)N(Cc2ccco2)[C@H]1Cc1ccccc1
inactive: [1] 100% | [2] 89% | [3] 112% | [4] 81.6% | [5] 103% | [6] 88.7% | [7] 88.2% | [8] 102% | [9] 95.1% | [10] 110% | [11] 107% | [12] 110% | [13] 89.1% | [14] 117% | [15] 102% | [16] 96.5% | [17] 97.9% | [18] 86.9% | [19] 98.2%

O=C(CCl)N1c2cccc3cccc(c23)N(C(=O)CCl)C1c1cn(-c2ccccc2)nc1-c1cccc([N+](=O)[O-])c1
inactive: [1] 90.1% | [2] 98.8% | [3] 104% | [4] 94.5% | [5] 103% | [6] 117% | [7] 77.1% | [8] 107% | [9] 95.5% | [10] 98% | [11] 33.3% | [12] 108% | [13] 85.7% | [14] 99.9% | [15] 99.4% | [16] 103% | [17] 96.5% | [18] 103% | [19] 84.8%

COc1ccc(-n2ncn(CCCCCCn3cnn(-c4ccc(OC)cc4)c3=O)c2=O)cc1
inactive: [1] 82.9% | [2] 80.3% | [3] 88.4% | [4] 89.5% | [5] 103% | [6] 89.4% | [7] 76.3% | [8] 96.7% | [9] 96.7% | [10] 101% | [11] 72.7% | [12] 95.7% | [13] 87.4% | [14] 98.2% | [15] 91.4% | [16] 93.6% | [17] 91.7% | [18] 101% | [19] 97.5%

COC(=O)c1ccc2oc(NC(=O)c3ccc(N4CCOCC4)c([N+](=O)[O-])c3)nc2c1
inactive: [1] 93% | [2] 90.5% | [3] 92.6% | [4] 82.3% | [5] 105% | [6] 84.9% | [7] 91% | [8] 98.7% | [9] 108% | [10] 102% | [11] 84.6% | [12] 90.5% | [13] 100% | [14] 119% | [15] 97.4% | [16] 97.7% | [17] 89.6% | [18] 97.9% | [19] 98.8%

O=C(CC12CC3CC(CC(C3)C1)C2)NCCOCCOCCOCCNC(=O)c1cc2c(o1)C(=O)c1ccccc1C2=O
active: [1] -47.6% | [2] -73.6% | [3] -78.7% | [4] -49.7% | [5] -71.5% | [7] -45.6% | [8] -41.2% | [9] -5.36% | [10] -95.6% | [11] 2.13% | [12] -96.3% | [13] -0.382% | [14] -51.3% | [15] -3.17% | [16] -90.1% | [17] -90.4% | [18] -80.7% | [19] -76.2%
inactive: [6] 27.6%

CCOc1ccc(S(=O)(=O)c2ccc(C)cc2)c2c1no[n+]2[O-]
inactive: [1] 82.4% | [2] 77.2% | [3] 92.7% | [4] 101% | [5] 86.4% | [6] 36.5% | [7] 57.1% | [8] 97.2% | [9] 79.6% | [10] 86.2% | [11] 46.1% | [12] 81.3% | [13] 81.2% | [14] 81.8% | [15] 99.1% | [16] 82.9% | [17] 87% | [18] 95.8% | [19] 93.4%

CCOc1ccc2nc(-c3cccc(OCC(=O)NC(C)C)c3)nc(Nc3ccc(-c4cn[nH]c4)cc3)c2c1
inactive: [1] 11.3% | [2] 38.8% | [15] 12.6% | [19] 11.6%
active: [3] -8.36% | [4] -36.3% | [5] -37.9% | [6] -27.9% | [7] -25.3% | [8] -34.9% | [9] -12.5% | [10] 4.3% | [11] -17.1% | [12] -66% | [13] 2.7% | [14] -43.7% | [16] -47.4% | [17] -79.6% | [18] -53.7%

O=C1Nc2ccccc2/C1=N/N=C/c1ccc(OC2OC(CO)C(O)C(O)C2O)cc1 (centres undefined)
inactive: [1] 102% | [2] 104% | [3] 105% | [4] 103% | [5] 111% | [6] 111% | [7] 95% | [8] 102% | [9] 109% | [10] 114% | [11] 98.3% | [12] 101% | [13] 105% | [14] 114% | [15] 102% | [16] 110% | [17] 97.5% | [18] 106% | [19] 108%

CCCN1CCN(c2ccc3nc(-c4ccc5nc(-c6cc(OC)c(OC)c(OC)c6)[nH]c5c4)[nH]c3c2)CC1
inactive: [1] 80.1% | [2] 81.7% | [3] 94% | [4] 84.3% | [5] 93.2% | [6] 70.5% | [7] 41.1% | [8] 106% | [9] 77.3% | [10] 109% | [11] 59.5% | [13] 98.4% | [14] 15.6% | [15] 75.6% | [16] 65.9% | [17] 59.6% | [18] 71.7% | [19] 63.9%
active: [12] 7.58%

CC(C)n1nc(C#Cc2cccc(NC(=O)c3cccc(C(F)(F)F)c3)c2)c2c(N)ncnc21
active: [1] -3.4% | [2] -0.0561% | [3] -18.3% | [4] -37.9% | [5] 5.91% | [6] -33.7% | [7] -18.6% | [8] -14.4% | [9] -20.9% | [10] -22.9% | [11] -22.6% | [12] -39% | [13] -81.9% | [14] -76.8% | [15] 3.1% | [16] -14.9% | [17] -73.9% | [18] -18.2% | [19] -44%

COc1cc(CNC(=O)/C=C/C=C/c2ccc3c(c2)OCO3)ccc1OCc1cn(-c2ccc(Cl)c(Cl)c2)nn1
inactive: [2] 31.2% | [3] 21.6% | [15] 18% | [17] 74.4%
active: [1] -34.1% | [4] -19.8% | [5] -57.5% | [6] -14.7% | [7] 5.67% | [8] 2.23% | [9] -40.6% | [10] -32.3% | [11] 5.49% | [12] -54.7% | [13] 5.5% | [14] -24% | [16] -39% | [18] -17.4% | [19] -30.4%
